TcdB GH inh: TcdB glycohydrolase inhibition | inhibition, % at 9.99 µM | AID 652162 | 350,000 compounds, 0.24% hits | TcdB glycohydrolase enzymatic assay, plate reader | P18177; in the data active means inhibition above about 10%
PrP UTR inh: suppresses PrP 5' UTR mRNA reporter expression; cell-based PrP 5' UTR mRNA reporter, plate reader; inhibition, % (test concentration not listed); 340,000 compounds, 0.35% hits; AID 488862; in the data active means inhibition above about 52%; further: 0 = median of the neutral control wells
FadD28 binding: inhibitors of Mycobacterium tuberculosis FadD28 bisubstrate binding | FadD28 bisubstrate probe binding, fluorescence polarization | 360,000 compounds, 0.22% hits | inhibition, % at 12.5 µM | AID 588549; in the data active means inhibition above about 8.5%, passing the limit was not always enough
PriA SSB inh: K. pneumoniae PriA-SSBct interaction inhibition; inhibition, % at 33 µM; 430,000 compounds, 0.6% hits; AlphaScreen SSBct-PriA binding, biotinylated peptide; in the data active means inhibition mostly above about 37%, no sharp cut-off; inactive means mostly below about 20%;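 further: plate controls were negative control peptide for no effect and reference peptide for full effect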
BioA inh: blocks M. tuberculosis BioA enzyme activity | purified M. tuberculosis BioA enzyme, plate reader | inhibition, % at 9.99 µM | 360,000 compounds, 0.096% hits | AID 602481; in the data active means inhibition above about 40%
Mtb hypoxia inh: inhibitors of hypoxia-regulated fluorescent reporter in Mycobacterium tuberculosis; M. tuberculosis hypoxia-regulated fluorescent reporter, fluorescence; fluorescence inhibition, % (test concentration not listed); 300,000 compounds, 0.1% hits; AID 1159583; in the data active means fluorescence inhibition mostly above about 23%, no sharp cut-off; inactive means mostly below about 17%
An asterisk follows results filed as active; . = not tested or not shown; ! = repeats disagree. Most compounds without a hit are left out; they make up all but 1% or so of the library.

SMILES | TcdB GH inh | PrP UTR inh | FadD28 binding | PriA SSB inh | BioA inh | Mtb hypoxia inh
O=C(Nc1sc2c(c1C(=O)O)CCCC2)c1ccc(Cl)cc1 | 12* | -12 | 4 | -1 | 0 | .
O=C(Nc1ccccc1F)c1ccc(OCc2ccccc2)cc1 | -1 | -19 | -1 | -16 | 0 | 13
Nc1nc(N)c2c(ccc3nccc32)[nH]1 | 2 | 5 | -2 | -16 | 0 | .
COC(=O)[C@H]1[C@H](CO)[C@H]2Cn3c(ccc(-c4cccc(OC)c4)c3=O)[C@H]2N1Cc1nccs1 | 0 | . | . | . | 1 | .
CSc1nc(C)c2c(n1)N(c1ccc(O)cc1)CC2 | 0 | -12 | -2 | -9 | -2 | 5
CCN1CCCc2cc(CCNC(=O)C(=O)NCCc3ccccc3)ccc21 | . | . | . | 32 | . | .
COc1ccc(S(=O)(=O)NCCn2ccnc2-c2ncccn2)c(C)c1 | . | . | . | 81* | . | .
CCN(CC)CCCNc1nc2cc(OC)c(OC)cc2c2nc(-c3cccnc3)nn12 | . | -63 | -3 | 5 | 15 | 39*
O=S(=O)(NC[C@H]1CCCN1c1ccccc1)c1cccc2ccccc12 | . | . | . | 32* | . | .
O=C(NCCc1ccc(Cl)cc1)C1CCN(S(=O)(=O)c2ccc(Br)s2)CC1 | 16* | -10 | -7 | -13 | . | 9
Cc1ccccc1-c1nc(CSc2nc3c(c(=O)[nH]2)CCC3)c(C)o1 | -1 | -7 | -2 | 94* | -3 | 11
CC(=O)N(C)C[C@H]1Oc2cc(/C=C/c3ccccc3)ccc2S(=O)(=O)N([C@H](C)CO)C[C@H]1C | 1 | . | . | . | 1 | .
CS(=O)(=O)c1ccc(C(O)C(CO)NC(=O)C(Cl)Cl)cc1 (stereo unspecified) | . | . | . | . | . | 80*
COc1cc(C2OCC3C(c4ccc(OC5OC(CO)C(O)C(O)C5O)c(OC)c4)OCC23)ccc1OC1OC(CO)C(O)C(O)C1O (stereo unspecified) | . | . | . | . | . | 5
O=C(O)Cc1cccc2c(=O)cc(-c3ccccc3)oc12 | 1 | . | -1 | . | . | .
O=C(O)c1nc[nH]c1C(=O)O | . | . | . | 85* | . | .
COc1ccc(CCNc2oc(Cc3cccc4ccccc34)nc2C#N)cc1OC | . | -2 | -5 | 43* | 1 | -7
CCc1cccc2c(C(=O)CN3C(=O)NC4(CCCCC4)C3=O)c[nH]c12 | 0 | -27 | 13* | -2 | 0 | 5
CCOc1ccc2oc(C(=O)OCC(=O)N3C(C)CCCC3C)c(C)c2c1 (stereo unspecified) | 1 | -15 | -3 | 2 | -1 | 25*
COC(=O)c1c(NC(=O)c2ccccc2)sc(Cc2ccccc2)c1C | . | -17 | -1 | -16 | 0 | 12
CCCCCC/C(C)=C1/SC(=S)NC1=O | . | -28 | -9 | 3 | 6 | 4
Cc1nc(-c2cccnc2)sc1C(=O)Nc1ccc(C(F)(F)F)cc1 | . | 4 | 1 | -3 | 13 | 5
O=C(CSc1n[nH]c(-c2ccccn2)n1)N1c2ccccc2Sc2ccccc21 | . | . | . | 58 | . | .
CN(C)c1ccc(P(=O)(OC2CCCCC2)C(Nc2ccccc2)c2cccnc2)cc1 (stereo unspecified) | 2 | . | -2 | -5 | -1 | 9
O=C(Cc1coc2cc(O)ccc12)NNC(=O)c1cccs1 | 19* | -7 | 0 | 7 | -2 | 1
SMILES | TcdB GH inh | PrP UTR inh | FadD28 binding | PriA SSB inh | BioA inh | Mtb hypoxia inh
Cn1nc(CN(Cc2ccco2)C(=O)c2cccs2)c2c1CCC2 | . | . | . | -5 | . | .
CCCCn1nc(C(=O)Nc2ccc3c(c2)OCO3)c2ccccc2c1=O | 0 | -5 | -3 | -1 | 0 | -8
Cc1csc(NC(=O)c2cc(C)oc2C)n1 | . | -63 | -4 | -3 | 0 | .
Fc1ccc(N2CCN(C3=Nc4cccc5cccc3c45)CC2)cc1 | 1 | -33 | -4 | 44* | . | 14
CCCCCn1c(NS(=O)(=O)c2ccccc2)c(C(=O)OCC)c2nc3ccccc3nc21 | . | . | . | 70* | . | .
Cc1ccc(Sc2ncccc2C(=O)O)cc1 | . | -11 | -2 | 2 | 0 | 12
c1ccc(-c2nn[nH]n2)nc1 | -1 | -25 | -4 | 107*! | . | 5
O=C(Nc1cc(S(=O)(=O)N2CCOCC2)ccc1N1CCOCC1)c1ccccc1Cl | 14* | -28 | 0 | 5 | 1 | 4
O=C(NCCn1ccnc1C1CC1)Nc1cccs1 | . | . | . | 6 | . | .
NCc1nc(-c2ccccn2)n[nH]1 | . | . | . | 116* | . | .
